From PubChem BioAssay AID488969 (Vanderbilt High Throughput Screening Facility, 2010)
In all, about 110,000 compounds were measured (“z-score”: median about -0.1, highest 2% from about 2 on). The sample as a whole holds a higher share of the highest values than the screen did. Calls of active or inactive are those of the source.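 Rule for the calls: active = z-score in the third read window above 3 or below -3; inactive = the rest.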

These compounds were tested against Metabotropic glutamate receptor 8 (Rattus norvegicus) (UniProt P70579) (assay: mGluR8 Gi/Go-coupled signaling modulation – cell-based, rat, thallium flux, HTS, primary screen (AID 488969)). Conditions: HEK293 rat mGluR8, GIRK (G protein-gated inwardly rectifying potassium channel) thallium flux, FluoZin2; at 10 µM; stronger effect = higher value; submaximal glutamate (EC20) added with thallium.
Sequence of Metabotropic glutamate receptor 8 (Rattus norvegicus) (P70579 whole entry, looked up): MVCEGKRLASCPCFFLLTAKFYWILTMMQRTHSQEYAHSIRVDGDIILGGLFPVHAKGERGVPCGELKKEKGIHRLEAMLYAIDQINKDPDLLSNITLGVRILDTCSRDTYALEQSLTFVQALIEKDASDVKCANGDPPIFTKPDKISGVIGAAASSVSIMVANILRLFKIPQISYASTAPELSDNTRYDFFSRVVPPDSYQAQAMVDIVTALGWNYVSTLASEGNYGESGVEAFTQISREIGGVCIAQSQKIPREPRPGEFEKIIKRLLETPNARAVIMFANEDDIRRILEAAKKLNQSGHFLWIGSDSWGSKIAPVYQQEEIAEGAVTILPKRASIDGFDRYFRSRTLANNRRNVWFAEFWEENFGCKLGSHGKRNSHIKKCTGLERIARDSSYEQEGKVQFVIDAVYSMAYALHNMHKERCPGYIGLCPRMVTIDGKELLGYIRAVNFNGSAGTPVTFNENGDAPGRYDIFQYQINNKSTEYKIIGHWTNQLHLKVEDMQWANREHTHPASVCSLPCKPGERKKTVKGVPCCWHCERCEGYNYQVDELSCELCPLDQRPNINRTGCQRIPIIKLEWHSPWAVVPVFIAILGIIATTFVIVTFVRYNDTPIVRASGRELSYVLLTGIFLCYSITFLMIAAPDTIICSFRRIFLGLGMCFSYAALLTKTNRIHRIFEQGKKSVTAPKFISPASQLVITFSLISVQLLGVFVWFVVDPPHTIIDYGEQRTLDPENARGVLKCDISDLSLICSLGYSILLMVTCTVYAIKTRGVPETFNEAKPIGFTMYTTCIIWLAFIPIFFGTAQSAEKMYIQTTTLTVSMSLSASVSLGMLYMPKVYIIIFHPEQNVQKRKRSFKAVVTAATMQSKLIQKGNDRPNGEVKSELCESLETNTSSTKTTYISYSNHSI

SMILES | z-score
COc1cccc(CNC(=O)C2CCN(Cc3cnn(-c4ccccc4)c3-n3cccc3)CC2)c1 | 2.66
Cc1cccc(-c2cc3nc4c(c(N5CCC6(CC5)OCCO6)n3n2)CCCC4)c1 | 0.391
COc1cccc(C(=O)N2CCN(S(=O)(=O)Cc3ccccc3)CC2)c1OC | 1.15
N#CC(c1cccc(Cl)c1)c1ccc2c(C(F)(F)F)cc(C(F)(F)F)nc2n1 (centres undefined) | 10.5 (active)
Cc1cc2c(C)nc3ccccc3c2o1 | -0.371
COc1cc(Nc2nc3ccccc3n3nnnc23)cc(OC)c1OC | -0.0435
CC(C)OC(=O)CSc1nnc(Cc2ccccc2)n1Cc1ccco1 | -0.4
CN(Cc1ccc(-n2cccn2)cc1)C(=O)c1cnn2c1NC(c1ccco1)CC2C(F)(F)F (centres undefined) | -0.35
COC(=O)C1=NN(N=O)C2(CC(=O)N(c3cc(C)cc(C)c3)C2=O)C1 (centres undefined) | -0.194
CCc1ccc(C(C)NC(=O)/C=C/c2ccc(Br)cc2)cc1 (centres undefined) | -0.0914
Cc1ccc(C)c(NC(=O)Cc2csc(-c3ccccc3)n2)c1 | -0.0885
CCOC(=O)C(C)Sc1nnc(-c2c[nH]c3ccccc23)n1C (centres undefined) | 4.19 (active)
C/C(=N\NC(N)=S)C12CC3CC(CC(C3)C1)C2 | 2.47
O=C(NNS(=O)(=O)c1cccc(Cl)c1Cl)c1cccc(S(=O)(=O)N2CCOCC2)c1 | -0.174
COCCCn1c(SCc2nnc(-c3ccccc3)o2)nc2sc3c(c2c1=O)CCC3 | -0.256
CC(C)(C)NC(=O)COC(=O)c1ccccc1OCC(=O)Nc1ccc(Br)cc1 | -0.154
CC(=O)Oc1ccc(N(C(C)=O)S(=O)(=O)c2cccs2)cc1 | -0.202
O=C1NCCCC1C(=O)N/N=C/c1ccccc1 (centres undefined) | 0.00752
COc1cc(OC)c(NC(=O)CCNC(=O)Cn2ccc3ccccc3c2=O)cc1Cl | -0.293
CC1(c2ccccc2)CC(C)(C)N(C(=O)CSc2nnc(N)s2)c2ccccc21 (centres undefined) | -0.521
Cc1ccc(C)c(Nc2c([N+](=O)[O-])cc(C(=O)N3CC(=O)Nc4ccccc43)cc2[N+](=O)[O-])c1 | 4.62 (active)
CCc1nn(-c2cc(Cl)ccc2OC)c2c1C(=O)CCC2 | -0.275
COc1cccc(Nc2cc(C)nc3ccccc23)c1 | 2.53
Cc1ccc2nsnc2c1S(=O)(=O)NC1CC1 | 0.516

SMILES | z-score
O=C(CSc1nnc2scc(-c3ccccc3)n12)Nc1nsc(-c2ccccc2)n1 | -0.713
Cc1ccc(NC(=O)/C(=C\c2ccccc2)NC(=O)/C=C/c2ccccc2)cc1 | -0.26
NC1=NC(=O)/C(=C\c2cccs2)S1 | -0.0766
O=C(/C=C/c1ccccn1)c1ccc(Br)cc1O | -0.442
CCCCNC(=O)/C(C#N)=C/c1ccc(-c2ccc(S(=O)(=O)N3CCOCC3)cc2)o1 | 0.164
CC(C)Oc1cc(NC(=O)CSCC(=O)Nc2cccc(C(F)(F)F)c2)c(Cl)cc1Cl | -0.183
C=CCN(C(C)=O)C1CC(=O)N(c2ccc(OCCC)cc2)C1=O (centres undefined) | -0.00882
O=c1c2c(nc3c(-c4cccc5ccccc45)c[nH]n13)CCC2 | -0.52
O=C(CC1Oc2ccccc2NC1=O)NC1CCCC1 (centres undefined) | -0.0976
CCSc1nc2c(sc3ccccc32)c(=O)n1C(C)C | 0.00726
CCOc1ccccc1NC(=S)NC(=O)CCCOc1ccc(Cl)cc1Cl | -0.0571
CC(C)C(=O)Nc1ccc(C(=O)N2CCCCCC2)cc1 | 2.15
CCOc1ccc2nc(NC(=O)C3CCCN(S(=O)(=O)c4cccs4)C3)sc2c1 (centres undefined) | 0.284
COc1cccc(-c2cc(C(=O)NC3CCCC3)no2)c1 | 5.04 (active)
O=C(Nc1nnc(-c2ccccc2Cl)o1)c1nc2ccccc2s1 | 1.61
CN(C)CCCNC(=O)c1ccc(-c2nc(-c3ccc(Cl)cc3)cs2)cc1 | 3.28 (active)
C=CCNC(=S)N/N=C(\C)c1ccc(OC)cc1 | 2.03
CCc1cc2c(=O)c(-c3cnn(-c4ccccc4)c3)c(C)oc2cc1OCC(=O)Nc1ccc(F)c(F)c1 | 0.0216
COC(=O)COc1cccc(NC(=O)c2cccs2)c1 | -0.153
COc1ccc2c(-c3ccccc3)cc(SCC(=O)N(C)C3CCS(=O)(=O)C3)nc2c1 (centres undefined) | 2.36
Cc1cc([N+](=O)[O-])ccc1NC(=S)NC(=O)C(c1ccccc1)c1ccccc1 | 0.175
O=C(NCCc1ccccc1)c1cccnc1 | -0.0437
Cc1ccc(C(=O)NC(=S)Nc2ccc3c(c2)OCCO3)c(C)c1 | 2.7
O=C1OCCC1Sc1nc2cc(Cl)ccc2n1Cc1ccccc1 (centres undefined) | 6.69 (active)

SMILES | z-score
Cc1nc(=O)c(-c2ccccc2)c(C)n1CCO | -0.0934
Cc1ccc(N=Nc2c(O)n(CN3CCOCC3)c3ccccc23)cc1 | -0.152
CC(C)(C)c1ccc(C(=O)NC(=S)NCC2CCCO2)cc1 (centres undefined) | 1.62
O=C(Nc1cccc(F)c1)NC1CCCCC1 | 0.258
Cc1cc2c(C)cc(=O)oc2c2c1NCCC2 | -0.295
Brc1ccc(-c2nc(-c3cccnc3)no2)o1 | -0.481
CCOC(=O)N1CCN(C(=O)CSc2ncccn2)CC1 | 0.107
C/C(CCC12CC3CC(CC(C3)C1)C2)=N\NC(N)=S | -0.636
CCc1nnc(NC(=O)CSc2nnc(-c3c[nH]c4ccccc34)n2CC)s1 | 5.79 (active)
CCOC(=O)COc1ccc(S(=O)(=O)NCc2cccnc2)cc1 | 0.014
O=C(Oc1c(Cl)cc(Cl)c2cccnc12)c1ccco1 | 3.13 (active)
S=C1NCCOCCOCCOCCN1 | -0.259
CCOC(=O)c1c(C)oc2ccc(O)c(CN(C)C)c12 | 0.911
CCCCC1S/C(=N/N=C/c2ccc(OC)cc2)N(Cc2ccc(OC)cc2)C1=O (centres undefined) | -0.524
OCCNc1ncnc2c1c(-c1ccccc1)c(-c1ccccc1)n2Cc1ccco1 | -0.463
O=C(Nc1ccccc1)c1ccc(N2CCN(c3ccccc3)CC2)c(S(=O)(=O)N2CCOCC2)c1 | -0.142
CCOc1cc(C2C(C#N)=C(N)OC(C)=C2C(C)=O)cc(Br)c1O (centres undefined) | -1.08
c1ccc(-c2c(-c3ccccc3)n(Cc3ccco3)c3ncnc(NCCCn4ccnc4)c23)cc1 | 2.78
CC1=NN(C(=O)COc2ccccc2C)C(O)(c2ccc(Cl)cc2)C1 (centres undefined) | -0.867
CC1CCCCN1S(=O)(=O)c1ccc(NC(=O)c2cccs2)cc1 (centres undefined) | -0.377
O=C(c1ccco1)N1CCCN(C(=O)c2ccco2)CC1 | -0.354
Cc1ccc(NC(=O)COC(=O)CNC(=O)c2cccc([N+](=O)[O-])c2)cc1S(=O)(=O)N1CCCCCC1 | 0.745
O=C(NC(=S)N1CCN(Cc2ccc3c(c2)OCO3)CC1)c1cccc(Br)c1 | 9.35 (active)
CCCCCC(=O)Nc1c(-c2ccc(OC)cc2)c(=O)c2ccccc2n1C | 0.109

SMILES | z-score
CC1CN(S(=O)(=O)c2cccc(C(=O)Nc3ccc4c(c3)CCC4)c2)CC(C)O1 (centres undefined) | -0.053
COc1ccc(S(=O)(=O)N(C)CC(=O)Nc2ccccc2OC)cc1 | -0.484
O=C(NC(=S)Nc1ccc(N2CCCCC2)c(Cl)c1)c1cccs1 | 8.72 (active)
COc1ccc2c(c1)NC(=O)CC(c1ccccc1)=N2 | -0.0551
O=C(O)C1(NS(=O)(=O)c2ccc(Cl)cc2)CCCCC1 | -0.168
CCCCC(=O)Nc1ccc(C(=O)Nc2nnc(COC)s2)cc1 | -0.311
CCN(CC)S(=O)(=O)c1csc(C(=O)OCC(=O)c2ccccc2)c1 | -0.217
CCc1nc(NCCCCCO)c2nnn(Cc3ccccc3F)c2n1 | -0.538
CC(=O)c1cccc(NC(=O)c2ccco2)c1 | -0.295
CCN1CCN(CCCCSc2ccccc2)CC1 | -0.152
CCOC(=O)c1cc(C#N)c(Oc2ccc(F)cc2)nc1-c1ccccc1 | -0.0477
Cc1ccc(-n2ncc3c(SCc4cccc(C)c4)ncnc32)cc1 | 2.66
O=C(NC(=S)Nc1cccc(Cl)c1N1CCCCC1)c1cccs1 | 2.55
CCN(/N=C/c1cccs1)c1cc(=O)n(C)c(=O)[nH]1 | -0.0804
COc1cc(CNc2nc(C)c([N+](=O)[O-])c(C)c2C#N)cc(OC)c1 | -0.18
CC1CCCN(C(=O)CN2CCN(C(=O)c3ccco3)CC2)C1 (centres undefined) | 0.124
S=C(NCCN1CCOCC1)Nc1ccc(Cl)cc1 | -0.102
COc1ccc(Cc2c[nH]c(=O)[nH]c2=O)cc1 | -0.218
CCC(C)NC(=O)Cn1c(COc2ccc(Cl)cc2Cl)nc2ccccc21 (centres undefined) | -2.32
CCOC(=O)c1c(NC(=S)Nc2ccccc2)sc2c1CC(C)(C)SC2 | -0.0674
CC(NC(=O)C1CCC1)c1ccc(Br)cc1 (centres undefined) | -0.264
CCC(C)NC(=O)c1ccccc1NC(=O)Nc1ccccc1 (centres undefined) | 6.32 (active)
CCN(CC)CCn1c(=S)[nH]c2cc3c(cc2c1=O)OCO3 | -0.565
CCOC(=O)CSc1nc2cc(C(=O)NCc3ccco3)ccc2c(=O)n1C1CCCCC1 | 0.724

SMILES | z-score
Cc1ccc(/C=C/C(=O)C2C(=O)c3ccccc3C2=O)cc1 | 0.871
Cc1cccc(-c2nnc(SCC(=O)N3c4ccccc4CCc4ccccc43)n2C)c1 | -0.366
CCSc1nnc(NC(=O)C(CC)(C(F)(F)F)C(F)(F)F)s1 | -0.322
CCC(=O)OCCn1c(Br)nc2c1c(=O)[nH]c(=O)n2C | -0.265
COc1ccc(S(=O)(=O)NCCC(=O)NC2CCCCCCC2)cc1 | 3.82 (active)
CC1CC(C)CN(CCCNC(=O)Cn2ncc3c(=O)oc4ccccc4c32)C1 (centres undefined) | -0.462
Cc1cccc(C(=O)N2CCC(Cc3ccccc3)CC2)c1[N+](=O)[O-] | 8.23 (active)
C=CCNC(=S)NNC(=O)COc1c(Cl)cc(Cl)cc1Cl | 0.71
CCOC(=O)C(CC)n1cnc2c(nnn2-c2ccc(C)cc2)c1=O (centres undefined) | -0.636
CCOC(=O)c1nnn(-c2nonc2N)c1COc1cc(C)c(Cl)c(C)c1 | -0.174
Cc1nc(C)c(C(=O)Nc2ccc(Oc3ccccc3)cc2)o1 | 6.45 (active)
CC(C)NC(=O)c1ccccc1NC(=O)/C=C/c1cccc([N+](=O)[O-])c1 | -0.52
CNc1oc(-c2ccco2)nc1C#N | 0.498
Cc1sc2nc(C3CC3)nc(SCC(=O)NCc3ccco3)c2c1C | 0.399
CCOC(=O)C1CCCN(C(=O)c2ccco2)C1 (centres undefined) | 0.661
Cc1ccccc1NC(=S)NC(=O)c1cc(-c2ccccc2)nc2ccccc12 | 7.41 (active)
COc1ccc(C)cc1NC1=C(Cl)C(=O)N(C2CCCCC2)C1=O | -0.0567
O=C(COc1ccc(S(=O)(=O)NC2CCCCC2)cc1)NCc1cccnc1 | -0.589
CC(NS(=O)(=O)c1ccc(CCC(=O)N2CCN(C)CC2)cc1)c1ccccc1 (centres undefined) | -0.349
Cc1ccc(NC(=S)N/N=C/c2ccc(Cl)c([N+](=O)[O-])c2)cc1 | -0.0758
COc1ccccc1-n1c(SCC(=O)NC2CCS(=O)(=O)C2)nc2cc([N+](=O)[O-])ccc21 (centres undefined) | -0.116
O=C1CC(SCc2nc3ccccc3[nH]2)C(=O)N1c1ccc(F)cc1 (centres undefined) | 0.0187
COc1ccc2nc(SCC(=O)O)nc(C)c2c1 | -0.216
